Experimental data reported in PubChem BioAssay AID1851 (National Center for Advancing Translational Sciences (NCATS), 2009).
In all, about 16,000 compounds went through this assay and about 4,000 (25%) were called active. Another 26% or so got no clear call; they are omitted. Calls follow the shape of the dose curve; as a rule, active = well fitted curve in the direction sought with a large enough effect; inconclusive = small, poorly fitted or top-dose-only effect, or effect the other way; inactive = no such curve, though single readings can be large or run the other way. The list is a sample of the results.

These molecules were tested against Cytochrome P450 2C9 (Homo sapiens) (UniProt P11712) (assay: Cytochrome panel assay with activity outcomes). Details: recombinant CYP, pro-luciferin dealkylation, luminescence, p450-cyp2c9; series mostly up to 57.1 µM; activity, negative = inhibition: at the top concentration.
Chain of Cytochrome P450 2C9 (Homo sapiens) (P11712 whole entry, looked up): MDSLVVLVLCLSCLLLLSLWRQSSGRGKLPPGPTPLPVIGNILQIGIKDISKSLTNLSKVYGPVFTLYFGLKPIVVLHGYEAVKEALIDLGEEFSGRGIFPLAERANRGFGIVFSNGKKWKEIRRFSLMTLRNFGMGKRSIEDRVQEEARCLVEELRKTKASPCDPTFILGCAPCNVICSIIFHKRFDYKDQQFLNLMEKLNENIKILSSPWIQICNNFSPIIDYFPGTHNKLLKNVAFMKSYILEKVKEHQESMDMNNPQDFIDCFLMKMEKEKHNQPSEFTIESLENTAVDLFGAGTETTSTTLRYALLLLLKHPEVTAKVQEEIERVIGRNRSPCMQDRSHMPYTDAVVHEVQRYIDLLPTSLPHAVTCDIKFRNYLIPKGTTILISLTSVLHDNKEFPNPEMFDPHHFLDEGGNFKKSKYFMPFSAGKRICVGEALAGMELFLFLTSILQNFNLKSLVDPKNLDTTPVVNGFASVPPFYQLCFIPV
% is scaled to controls: 0 for no effect and ±100 for the full control effect.

activity, negative = inhibition, inactive:
Cc1cc2ccc(OC(=O)c3ccc(N=C(N)N)cc3)cc2oc1=O 3.7% [at 11.4 µM]
NC(=O)c1cc[n+](CC2=C(C(=O)[O-])N3C(=O)[C@@H](NC(=O)Cc4cccs4)[C@@H]3SC2)cc1 2.83% [at 25.6 µM]
COCCNc1ncnc2ccc(-c3ccoc3)cc12 0.323% [at 2.29 µM]
CN(C)Cc1ccc(O)c(CN(C)C)n1 7.12% [at 11.4 µM]
CC(=O)Nc1ccc(-c2cc(-c3ccc(NC(C)=O)cc3)nc(-c3ccccc3)n2)cc1 -11%
COc1ccccc1-c1cc(C(F)(F)F)nc(S(=O)(=O)CCCC(=O)NC(C)C)n1 20.8%
COc1ccc(NC(=S)Nc2ccccc2)cc1 -15.3% [at 11.4 µM]
CC(C)(C)c1cc2cccnc2n1Cc1cccc(F)c1 -28%
CC(C)CN(C)c1nc(N)c(C(=O)N=C(N)N)nc1Cl 19.3%
Cc1noc(C)c1-c1nccc(N(C)C)n1 -8.59% [at 2.29 µM]
CC(C)CO/N=C1/C[C@@H](O)[C@@H](O)[C@@H]2[C@@H]3C(=O)N([C@@H](C)c4ccccc4)C(=O)[C@H]3CC[C@H]12 -8.59% [at 11.4 µM]
COc1ccc(O[C@H]2C=C[C@@H](c3ccccc3)O[C@H]2CO/N=C(/C)CCC(=O)OC[C@@H]2O[C@H](C#Cc3ccccc3)C=C[C@@H]2Oc2ccc(C)cc2)cc1 -16.6% [at 11.4 µM]
COCOc1ccc(Br)cc1C(=O)[C@H]1O[C@H]1c1cccc(OC)c1 8.38% [at 11.4 µM]
CCCCc1c2ccccc2nc2[nH]c3ccccc3c12 -11.5%
COCC(=O)N1CCC2(CCCN(C(=O)Nc3cccc(F)c3)C2)CC1 -2.36%
Cc1ccc(C(=O)c2c[nH]c(C(=O)NCCCN3CCOCC3)c2)cc1 -2.52%
CN1CCC(n2[nH]c(-c3ccccc3)c(Cc3ccccc3)c2=O)CC1 0.284% [at 11.4 µM]
O=C(Nc1ccc2c(c1)OCCO2)C1CCN(C(=O)c2ccccc2)CC1 -40.1%
CCCN(CCc1ccccc1)[C@H]1CCc2c(O)cccc2C1 -0.0564%
COC(=O)N1CCC2(CCN(Cc3ccccc3OC)CC2)CC1 11.3%
COc1cc(C(=O)N2CCN(C(=O)c3ccccc3)CC2)cc(OC)c1OC -11%
C[C@H](Oc1ccccc1)C(=O)N[C@@H]1C(=O)N2[C@@H]1SC(C)(C)[C@@H]2C(=O)O -13.8% [at 25.6 µM]
C[N+](C)(N)Cc1csc(-c2ccc(Cl)cc2)n1 2.29% [at 11.4 µM]
CC(C)(C)C(=O)[C@H]([C@@H](c1ccccc1)N1CCOCC1)N1CCOCC1 3.46% [at 11.4 µM]
COc1cccc([C@H]2Oc3ccc(OC)cc3/C(=N\OC[C@@H](O)[C@@H]3O[C@@H]4OC(C)(C)O[C@@H]4[C@H]3O)[C@@H]2O)c1 -20.5% [at 11.4 µM]
Cc1ccccc1N1C(=O)c2cc(S(N)(=O)=O)c(Cl)cc2N[C@H]1C -17.8% [at 25.6 µM]
CO[C@@H]1COC(=O)CC=C[C@@H](C)[C@@H]2C=C[C@H](O)[C@@H](COC(=O)C/C=C\[C@H]1C)O2 10.7% [at 11.4 µM]
COC(=O)CNC(=O)CCCCC(=O)NCC(=O)OC 5.38%
N#Cc1cccc(-c2nc(NCc3cccs3)c3ccccc3n2)c1 -13.5% [at 2.29 µM]
Cc1nc2cnc(N3CCOCC3)nc2n(C)c1=O -21.1%
CN(C)C(=O)c1ccc(-c2ccc3ncnc(Nc4ccc(F)cc4)c3c2)cc1 6.1% [at 2.29 µM]
N#C/C(=C\c1ccc(O)c(O)c1)C(=O)c1ccc(O)c(O)c1 11.7%
COc1c2c(nc3ccccc13)O[C@H]([C@@](C)(O)CO)C2 6.33% [at 25.6 µM]
OC[C@@H]1O[C@@H](O)[C@H](N=Cc2ccc3c(c2)OCO3)[C@@H](O)[C@@H]1O 12.1% [at 11.4 µM]
Cn1c(=O)c(C(=O)CN2CCOCC2)c(N)n(Cc2ccccc2)c1=O -21.5%
CC(=O)c1[nH]c(C)c(C(C)=O)c1C -32.9%
CC1(C)OC[C@@H]2O[C@H](n3cnc4c(N)nc(Cl)nc43)[C@@H](OS(C)(=O)=O)[C@@H]2O1 2.13% [at 11.4 µM]
c1ccc(CNc2nc(-c3ccc4c(c3)OCO4)nc3ccccc23)cc1 -26.1% [at 2.29 µM]
CC(C)(Oc1ccc(CCNC(=O)c2ccc(Cl)cc2)cc1)C(=O)O -6.71% [at 25.6 µM]
COc1ccc2c(OC)c3ccoc3nc2c1OC 19.1% [at 25.6 µM]
COc1cc2c3cc1Oc1c(OC)c(OC)cc4c1[C@@H](Cc1ccc(O)c(c1)Oc1ccc(cc1)C[C@@H]3N(C)CC2)CN(C)C4 -25.3% [at 11.4 µM]
COc1cccc(-c2nccc(NCc3cnc(C)cn3)n2)c1 -10.6% [at 2.29 µM]
COc1ccccc1CNc1ccnc(-c2ccc(C(=O)N(C)C)cc2)n1 -10.3% [at 2.29 µM]
NC(=O)C1(N2CCCCC2)CCN(C(=O)c2ccc(-n3cnnn3)cc2)CC1 -20.9%
NC(=O)C1(N2CCCCC2)CCN(C(=S)Nc2ccc(Cl)cc2)CC1 -18%
O=C(c1ccc2nc3ccc(Cl)cc3c(=O)n2c1)N1CCOCC1 -4.27%
CCOC(=O)N1CCN(C(=O)c2cnc3n(c2=O)CCS3)CC1 -2.54%
Cc1cc(C)cc(NC(=O)C/C(N)=N/O)c1 -16%
C[C@@H](N1CCOCC1)[C@@](O)(c1ccccc1)c1ccccn1 16.5% [at 11.4 µM]
COc1ccc(C(=O)N/N=C(\C)Cn2nc([N+](=O)[O-])cc2C)cc1 -17.7%
c1ccc(CNc2ncncc2-c2cccnc2)cc1 -3.05% [at 2.29 µM]
Cc1noc(C)c1-c1nc(N2CCN(C)CC2)c2ccccc2n1 1.84% [at 2.29 µM]
CS(=O)(=O)N1CCC2(CC1)CN(c1ncccn1)C2 21.2%
CCN1C(=O)[C@H]2[C@H]3[C@H](O)[C@H](O)C/C(=N/OCC[C@H]4C=C[C@H](OC(C)=O)[C@@H](COC(C)=O)O4)[C@@H]3CC[C@@H]2C1=O -15% [at 11.4 µM]
NC(=NC1C2CC3CC(C2)CC1C3)Nc1ccc(I)cc1 (stereo not drawn) 15.5%
CN1C[C@H](c2ccccc2)C(O)([C@]2(c3ccccc3)CN(C)C[C@@H](c3ccccc3)C2=O)[C@H](c2ccccc2)C1 (stereo partly drawn) 5.9% [at 11.4 µM]
Cc1cnc(CNc2nc(-c3ccoc3)nc3ccccc23)cn1 -6.46% [at 2.29 µM]
O=C(O)C[n+]1ccccc1 6.61% [at 11.4 µM]
CS(=O)(=O)N1CCC[C@@]2(CCN(C(=O)Nc3cccc(F)c3)C2)C1 3.71%
Cn1c(=O)[nH]c(=O)c2c1nc(CN1CCOCC1)n2Cc1ccccc1 9.04%
CCN1CCC[C@@H]1CNC(=O)c1cc(S(N)(=O)=O)ccc1OC -0.608%
CC(C)OC(=O)C(C)(C)Oc1ccc(C(=O)c2ccc(Cl)cc2)cc1 -71.5% [at 25.6 µM]
CCNC(=S)NNC(=O)c1cc(C)on1 -15.8%

AC50, active:
Cc1ccc(NC(=O)CCN2C(=O)c3ccncc3C2=O)cc1 14.1 µM
O=C(N/N=C/c1ccc([N+](=O)[O-])o1)c1cc(-c2ccncc2)nc2ccccc12 0.891 µM
O=C(CN(C(=O)CSc1nc2ccccc2o1)c1cccc(F)c1)NC1CCCCC1 2.24 µM
COC(=O)[C@@]1(Cc2ccc(F)cc2)[C@H]2c3cc(C(=O)N(C)C)n(Cc4ccc(C)o4)c3C[C@H]2CN1C(=O)c1ccccc1 10 µM
O=c1c2ccccc2nnn1CSc1ccc2c(c1)OCCO2 7.94 µM
CC(C)C(=O)N1CCN(c2ccccc2NC(=O)c2cccc(Cl)c2)CC1 14.1 µM
O=c1c(-c2cccs2)nc2cncnc2n1Cc1ccccc1 1.26 µM
COc1ccc(Nc2ncc(C(=O)N3CCN(c4ccc(F)cc4)CC3)c3ccccc23)cc1 2.24 µM
O=C(CCCCCn1c(=O)[nH]c2ccsc2c1=O)NCc1ccc2c(c1)OCO2 4.47 µM
CCCOc1ccc(N2C(=O)CC(S/C(N)=N/N=C(\C)c3cccs3)C2=O)cc1 (stereo not drawn) 4.47 µM
CC(C/C=N/NC(=O)COc1cc(Cl)ccc1Cl)c1ccccc1 (stereo not drawn) 10 µM
Clc1ccc(-c2csc(N3CCC(c4ccccc4)C3)n2)cc1 (stereo not drawn) 14.1 µM
CCOc1ccc(-c2nnc(-c3ccncc3)o2)cc1 12.6 µM
COC(=O)[C@@]1(Cc2ccc(OC)cc2)[C@H]2c3cc(C(=O)N4CCCC4)n(CCc4c[nH]c5ccc(O)cc45)c3C[C@H]2CN1C(=O)c1ccccc1 3.16 µM
Cc1ccc(C2Nc3ccccc3C(=O)N2Cc2ccco2)cc1 (stereo not drawn) 3.16 µM
O=C(C1CCCN(S(=O)(=O)c2cccc3nsnc23)C1)N1CC=C(c2ccccc2)CC1 (stereo not drawn) 1.41 µM
O=C(NC12CC3CC(CC(C3)C1)C2)C12CC3CC(C1)CC(n1cnc(Cl)n1)(C3)C2 12.6 µM
CCOC(=O)CSc1nnc(NC(=O)c2cccc(S(=O)(=O)N3CCCCCC3)c2)s1 1 µM
Cc1nc2c(C(=O)NCCC(C)C)c[nH]n2c(=O)c1Cc1ccccc1F 2.82 µM
COc1ccc(Oc2ncc3nc(CCc4ccccc4)c(=O)n(CCC#N)c3n2)cc1 10 µM
CCCCCC/C(C)=C1/SC(=S)NC1=O 5.01 µM
CCOC(=O)N1CCN(C(=O)c2ccc3nc(N4CCC(C)CC4)sc3c2)CC1 2.51 µM
Cc1ccc(SCCNC(=O)c2ccccc2)cc1 17.8 µM
Cc1nc(SCC(=O)Nc2c(C)nn(C)c2C)c2cnn(-c3ccccc3)c2n1 2.51 µM
COc1cc(/C=N/Nc2snc(SC)c2C#N)cc(OC)c1OC 4.47 µM
Cc1ccc(NS(=O)(=O)c2cc(C(=O)N3CCc4ccccc4C3)ccc2Cl)cc1 2.51 µM
CCc1nnc(NC(=O)c2c(C)nn(-c3ccccc3)c2Cl)s1 8.91 µM
Cc1ccc(-c2nnc(-c3ccc(NC(=O)c4cccs4)cc3)o2)cc1 5.01 µM
Cc1ccc(N=Nc2c(N)[nH]n3c(=O)c4c(nc23)CCCC4)cc1 10 µM
CC1(C)CC(=O)C2=C(C1)Oc1nc3ccccc3cc1C2C(C#N)C#N (stereo not drawn) 3.55 µM
